# Assay outcomes deposited in PubChem by National Center for Advancing Translational Sciences (NCATS).
# Rows were chosen to be rich in hits. Some 7.1% of all compounds tested hit in one or more screens of this group.
# ATXN2 expr inh = ATXN2 expression inhibition | HEK-293 ATXN2-luciferase reporter, luminescence, 24 h | Potency, µM (top dose mostly 57 µM), inactives show top-dose activity change, negative = inhibition, actives largely listed as inhibitors | hit rate 0.72% among 360,000 | AID 1745845; note: potency is the fitted concentration of half-maximal effect; % is set by controls: 0 for no effect and ±100 for the full control effect; nearly all actives have a fitted effect of over 55% in size
#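 qHTS (up to 57 uM final) was run with 24 h compound exposure of reporter cells at 37 °C. Each well was multiplexed: SteadyGlo luminescence measured ATXN2-luciferase expression after a fluorogenic Gly-Phe-AFC viability readout (25 uM final).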
# SW480 rereplic = induces DNA re-replication in SW480 colon adenocarcinoma cells. SW480 DNA re-replication, Hoechst DNA content imaging, 48 h. Potency, µM (top dose mostly 46.1 µM), without a hit: at the top dose re-replication activation, most hits filed as activators. hit rate 1.8% among 340,000. AID 624297; note: potency is the fitted concentration of half-maximal effect; % of control where 0% means no effect; nearly all actives have a fitted effect of over 55% in size
#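 DNA re-replication was detected as more nuclei of elevated Hoechst intensity after 48 hr exposure to compound (23 nL pinned per well of 250 cells).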
# ATXN viability = viability counter-screen for ATXN expression inhibitors. Potency, µM (titrated, usually from 56.7 µM), hits mostly cytotoxic. S2 cells (HEK-293 line with an ATXN2-luciferase reporter) viability, CellTiter-Fluor protease fluorescence, 24 h. hit rate 0.49% among 400,000; note: potency is the fitted concentration of half-maximal effect; nearly all actives have a fitted effect of over 40% in size
# PINK1 expr mod = modulators of PINK1 expression; hit rate 0.2% among 410,000; Potency, µM (top dose mostly 76.6 µM), for the others: top-dose activation (PINK1 increase), hits mostly activators; PINK1 immunofluorescence, high-content cytometry, 24 h; active = well fitted activation curve with a large enough effect; inconclusive = small, poorly fitted or top-dose-only effect; cell line not stated here; note: potency is the fitted concentration of half-maximal effect; % of control where 0% means no effect; nearly all actives have a fitted effect of over 65% in size
#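 Readout is PINK1 immunofluorescence, quantified alongside mitochondrial, cell and nuclear markers by laser-scanning microplate cytometry. Cells from a stable line were exposed to compound titrations (5 concentrations) for 24 hours, with CCCP controls.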
# IL1B secr inh = inhibitors of inflammasome signaling (IL-1 beta secretion); THP-1 LPS/ATP IL-1B secretion, AlphaLISA, 16 h; active compounds read low; activity change, % at 57.5 µM; hit rate 4.7% among 360,000; in the data active = activity change below about -50%; inconclusive = mostly about -30% to -49%; note: % is set by controls: 0 for no effect and ±100 for the full control effect
#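 THP-1 cells pretreated 1 hr with compounds (up to 57.5 uM final), then stimulated with LPS (250 ng/mL final) plus ATP (1.25 mM final); secreted IL-1B measured by AlphaLISA after 16 hr, decreased signal indicating inhibition.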
# MCF10A rereplic = DNA re-replication induction in MCF 10a cells; MCF 10A DNA re-replication, Hoechst nuclear intensity, 48 h; Potency, µM (doses to about 46.1 µM), for the others: top-dose activity, positive = re-replication, most hits filed as activators; hit rate 2.9% among 350,000; AID 624296; note: potency is the fitted concentration of half-maximal effect; % of control where 0% means no effect; nearly all actives have a fitted effect of over 50% in size
# The depositor's hits bear a star; i = inactive; ? = inconclusive; nt = not tested or not shown; ! = repeats disagree; [ ] = remark or other dose. Unless noted, calls come from the whole dose curve; as a rule, active = well fitted curve in the direction sought with a large enough effect; inconclusive = small, poorly fitted or top-dose-only effect, or another doubt; inactive = no such curve, though single readings can be large; an effect the other way counts as inactive or inconclusive.
SMILES,ATXN2 expr inh,SW480 rereplic,ATXN viability,PINK1 expr mod,IL1B secr inh,MCF10A rereplic
COc1ccc(/C=N/Nc2cc(C)nc(-n3nc(C)cc3C)n2)c(OC)c1,15.8µM*,?,?,2.0%,-103.5*,?
Cc1cccn2c(=O)c3cc(C(=O)NC4CCCC4)c(=N)n(C4CCCCC4)c3nc12,-1.5%,3.26µM*,i,0.1%,20.7,25.5%
COCc1cc(CN2CCCC(C(=O)Nc3ccc(-c4ccco4)cc3)C2)ccc1OC (configuration not stated),-25.9%,23.1µM*,i,0.1%,-29.8,1.7%
Cc1ccc(OCC(=O)N(Cc2ccc(N(C)C)cc2)CC2CCCO2)cc1C (configuration not stated),nt,nt,nt,0.8%,nt,nt
CCN(CC)CCNC(=S)Nc1ccc2nc(N3CCOCC3)cc(C)c2c1,nt,8.4%,i,-1.2%,?,21.6%
Cc1ccc(C(=O)N(Cc2cc3cccc(C)c3nc2N(C)C)CC2CCCO2)cc1 (configuration not stated),nt,nt,i,1.1%,nt,nt
CC(=O)NNC(=O)c1[nH]c2ccc(Br)cc2c1-c1ccccc1,0.0%,?,i,1.8%,12.1,2.2%
COc1ccc(-n2cc(CN3CCCC3)c(-c3cccc(F)c3)n2)cc1,-28.0%,16.4%,i,3.7%,-76.8*,?
Cc1cc(C(=O)Cn2ncc(Cl)c(Cl)c2=O)c(C)n1CC(F)(F)F,?,5.8µM*,?,-2.0%,-99.0*,2.59µM*
O=C(Cn1cc(C(F)(F)F)ccc1=O)N/N=C/c1ccccc1O,0.0%,5.8µM*,i,-0.2%,115.6,0.1%
COc1ccc(/C=C2\CCC/C(=C\c3ccc(OC)c(OC)c3OC)C2=O)c(OC)c1OC,-24.7%,1.0%,i,-0.5%,0.0,13.2%
CCn1c(SC(C)C(=O)NCc2ccco2)nnc1-c1ccccc1 (configuration not stated),nt,nt,nt,0.3%,nt,nt
COc1cccc(CSc2nc3cc(C(=O)NC4CCCC4)ccc3c(=O)n2Cc2ccccc2)c1,nt,nt,nt,-0.3%,nt,nt
CC1(C)Oc2ccc3ccc(=O)oc3c2/C(=C/Nc2ccccc2)C1=O,1.7%,?,?,0.5%,-58.9*,?
COc1cc(=O)n2c(c1C(=O)NC(C)c1ccco1)CCN(Cc1cc(C)ccc1C)CC2 (configuration not stated),nt,nt,i,-0.6%,nt,nt
CC(=O)C1=C(c2ccc(Cl)c(Cl)c2)N(C(C)=O)n2c(C)nnc2S1,28.2µM*,nt,?,?,nt,nt
CCCCNC(=O)c1cc2c(=O)n3cccc(C)c3nc2n(Cc2ccccc2)c1=N,-14.5%,-2.6%,nt,-6.3%[38.3 µM],3.6,16.7%
O=C(NCc1ccccc1)c1ccc2c(c1)sc1nc(-c3ccc(F)cc3)cn12,nt,nt,nt,0.7%,nt,nt
Cc1cccn2c(=O)c3cc(C(=O)NC4CCCC4)c(=N)n(Cc4ccc(F)cc4)c3nc12,-21.0%,4.61µM*,nt,23.7%,15.9,2.31µM*
Cc1cc(N2CCOCC2)nc2ccc(NC(=S)NCCC(C)C)cc12,-27.2%,-1.5%,i,6.0%,-50.5*,?
O=C(C1CCN(S(=O)(=O)c2cccc3nonc23)CC1)N1CCN(c2ccccc2)CC1,-18.5%,nt,i,3.0%,nt,nt
CCN1CCN(c2sc(S(=O)(=O)CC)nc2S(=O)(=O)c2ccc(Cl)cc2)CC1,nt,nt,?,2.2%,-65.7*,nt
O=C(Nc1ccccn1)c1ccc(-c2ccccc2)cc1,?,19.9%,i,-0.2%,-58.8*,21.3%
CCc1ccccc1N(C)C(=O)c1nn(C)c2c1CSc1ccccc1-2,nt,nt,nt,0.3%,nt,nt
Cc1ccc(NC(=O)CSc2ncnc3ccccc23)cc1S(=O)(=O)N1CCCCCC1,4.3%,-4.7%,i,0.8%,-90.0*,?
SMILES,ATXN2 expr inh,SW480 rereplic,ATXN viability,PINK1 expr mod,IL1B secr inh,MCF10A rereplic
O=C(Nc1ccccc1N1CCOCC1)c1cnccn1,nt,-15.5%,i,0.1%,-9.3,-6.5%
Cc1noc(C)c1/C=N/Nc1ccccn1,-27.4%,1.4%,i,-0.3%,-70.5*,3.7%
CCC(C)NC(=O)Cn1ccc2cc(S(=O)(=O)N3CCCCC3)ccc21 (configuration not stated),nt,nt,nt,2.3%,nt,nt
CC(C)OCCCNC(=O)c1cn(C)c2ccc(S(=O)(=O)N3CCCCCC3)cc2c1=O,1.9%,nt,i,3.3%,nt,nt
COc1ccc(C2CC(c3c(O)cc(C)oc3=O)=NCCS2)c(OC)c1 (configuration not stated),111.4%,?,?,6.8%,-8.0,1.12µM*
CC(C)C(=O)Nc1nc2c(ncn2[C@H]2CC(O)[C@@H](CO)O2)c(=O)[nH]1 (some centres not stated),nt,nt,nt,-1.0%,nt,nt
COc1cc(C(=O)/C=C/c2cccnc2)c([N+](=O)[O-])cc1OC,12.6µM*,4.9%,14.1µM*,-1.1%,-99.8*,23.1µM*
Cc1ccc(CN(Cc2ccco2)C(=O)c2ccccc2Br)o1,nt,nt,nt,0.1%,nt,nt
COCCCNC(=S)N/N=C/c1ccc(N(C)C)cc1,-0.6%,-79.8%,i,0.2%,-7.5,-32.8%
CCCCC(CC)CN=C(N)NC(N)=NCCCCCCN=C(N)NC(N)=NCC(CC)CCCC (configuration not stated),10µM*,?,12.6µM*,-0.8%,-103.7*,11.9µM*
COc1ccc(-c2nc3ccccc3nc2-c2ccc(OC)c(OC)c2)cc1OC,nt,20.1%,?,0.5%,-13.9,1.4%
Cc1cc(C)c2nc(SCC(=O)N3CC(=O)Nc4ccccc43)c(C#N)cc2c1,5.6%,1.3µM*,i,7.0%,43.9,0.82µM*
CCOc1ccccc1CNS(=O)(=O)c1ccc(-c2cnc(C3CC3)o2)cc1,-9.1%,?,1.26µM*!,-0.4%,32.1,1.3µM*
CC(C)(C)c1cc(C(=O)CCN2CCOCC2)cc(C(C)(C)C)c1O,-4.9%,14.9%,i,7.6%,-100.6*,?
CC(C)N(C(C)C)S(=O)(=O)c1ccc(Cl)nc1,nt,?,i,0.2%,0.0,-7.2%
Cc1ccc(NC(=S)NC(NC(=O)c2ccco2)C(Cl)(Cl)Cl)cc1 (configuration not stated),-14.7%,9.3%,i,2.9%,-3.0,16.4µM*
COc1ccc(/C=C/C(=O)c2ccc(C)c([N+](=O)[O-])c2)cc1O,-18.8%,?,i,-0.2%,?,?
O=C(O)C(=O)/C(=C\c1cccc2ccccc12)c1ccc2ccccc2n1,-11.3%,?,i,0.8%,16.6,15.8µM*
Cc1ccccc1NC(=O)/C=C1\SC(=O)NC1=O,23.4%,?,i,0.2%,-10.4,23.1µM*
CSc1cccc(NC(=O)C(c2ccccc2)N2Cc3ccccc3C2=O)c1 (configuration not stated),nt,nt,nt,15.0%,nt,nt
COc1ccc(C2CC(=O)c3cc(-c4nc(-c5cccc(Cl)c5)cs4)c(=O)[nH]c3C2)cc1OC (configuration not stated),-3.7%,nt,i,-0.5%,nt,nt
COc1ccccc1N1CCN(C(=O)Cn2c(=O)nc(-c3ccccc3)c3ccccc32)CC1,nt,nt,nt,-0.7%,nt,nt
CCOC(=O)c1cc(-c2ccc(F)cc2)n(CCC(=O)Nc2cc(OC)cc(OC)c2)c1C,nt,nt,nt,3.5%,nt,nt
COc1ccc(C=NNc2ccc([N+](=O)[O-])cn2)cc1,-30.9%,4.0%,i,11.2µM*,-17.0,-19.1%
COc1ccc(S(=O)(=O)N(CC(=O)Nc2ccc3c(c2)OCO3)c2ccc(C)cc2)cc1,-3.0%,nt,i,-0.3%,nt,nt
O=C1/C(=C/c2cccc(Cl)c2)SC(=S)N1CCC(=O)N1CCCCC1CCO (configuration not stated),nt,?,?,-2.0%,?,10.4%
COCCn1c(SCC(=O)N2CC(=O)Nc3ccccc32)nc2ccccc2c1=O,nt,?,?,-1.2%,-1.2,7.7%
Cc1ccc(C(=O)COC(=O)CN2C(=O)C3C4C=CC(C4)C3C2=O)cc1[N+](=O)[O-] (configuration not stated),0.0%,-5.0%,?,1.6%,-2.8,-7.9%
